Bioassay records: PubChem, Center for Chemical Genomics, University of Michigan
Dicer processing: human Dicer pre-microRNA cleavage inhibition. Q9UPY3. cat-ELCCA pre-miR-21 Dicer processing, chemiluminescence; active compounds read high. z-score at 25 µM. 6% of 47,000 active; in the data active means z-score above about 3, passing the limit was not always enough;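 further: plate controls were vehicle for no effect and no enzyme for full effect; higher signal means more uncleaved substrate so more Dicer inhibition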
Starred values were filed as active, the others as inactive. The full list was thinned out, with hits kept by preference.

Screening CN(C)c1ccc(-c2nc3n(n2)C(c2ccc(F)cc2)C2=C(CCCC2=O)N3)cc1 (configuration not stated) returned Dicer processing 6.69.
`COC(=O)NC(=O)c1ccc(Oc2ccc(C(F)(F)F)cc2[N+](=O)[O-])cc1` gave Dicer processing 2.59.
COc1ccc(C2C/C(=N/O)C(C)C(c3ccc(OC)cc3)N2)cc1 (configuration not stated) was read as Dicer processing 1.45.
Screening COc1cc2nc(-c3cccc(Br)c3)oc(=O)c2cc1OC returned Dicer processing 26.6*.
`Cc1ccc(C(=O)CSc2nc3ccccc3c(=O)[nH]2)cc1C` gave Dicer processing -0.87.
For CC(C(=O)N/N=C/C(C)(C)C)n1nnc(-c2cc(C(F)(F)F)cc(C(F)(F)F)c2)n1 (configuration not stated) the results were Dicer processing -0.75.
Screening CCn1c2c(c(=O)[nH]c1=O)C(c1cccc3ccccc13)C1=C(N2)c2ccccc2C1=O (configuration not stated) returned Dicer processing 3.38*.
Screening CCN(CC)CCn1c(NCc2ccccc2Cl)nc2ccccc21 returned Dicer processing 2.82.
`CCSc1sc(C(=O)OC)c(-c2ccc(Cl)cc2)c1C#N` gave Dicer processing 0.97.
Screening COc1ccc(Cc2nc(S(=O)(=O)c3ccccc3)c(NCc3ccccc3)o2)cc1 returned Dicer processing 1.96.
c1ccc2c(C3Nc4cccc5cccc(c45)N3)cccc2c1 was read as Dicer processing 4.37*.
Screening CCOc1cc(C2C(C(=O)OCCc3ccccc3)=C(C)NC3=C2C(=O)CCC3)cc(Cl)c1O (configuration not stated) returned Dicer processing 1.08.
Screening COc1ccc(-c2cc(-c3ccccc3O)[nH]n2)cc1OC returned Dicer processing 4.97*.
Screening O=C1NC(c2cccc(Br)c2)Nc2ccccc21 (configuration not stated) returned Dicer processing 2.1.
Screening O=C(Cn1c(=O)sc2ccccc21)OCc1ccccc1 returned Dicer processing -0.01.
`CSc1sc(C#N)c2c1/C(=N\O)CCC2` gave Dicer processing 4.4*.
`O=S(=O)(CS(=O)(=O)Nc1nc2ccc(Cl)cc2s1)Nc1nc2ccc(Cl)cc2s1` gave Dicer processing 0.06.
`O=C1NS(=O)(=O)c2ccc(Cl)cc2Sc2ccccc21` gave Dicer processing 0.03.
CC(=O)Nc1cccc(-n2nnc(SCc3ccccc3)n2)c1 was read as Dicer processing 1.1.
For O=C(O)CCCN1C(=O)C(=O)/C(=C(/O)c2ccccc2)C1c1ccc(Br)cc1 (configuration not stated) the results were Dicer processing 3.91*.
For COc1ccc(OCc2nc3c4c5c(sc4ncn3n2)CCCCC5)cc1 the results were Dicer processing 4.25*.
Screening Cc1cc(C)nc(NS(=O)(=O)c2ccc(NCc3cc(Br)ccc3O)cc2)n1 returned Dicer processing 10.3.
Screening CC1=C(C(=O)OCc2ccccc2)C(c2ccc(OCc3ccccc3)cc2)n2ncnc2N1 (configuration not stated) returned Dicer processing 3.1*.
`O=S(=O)(c1ccc(F)c(Cl)c1)N1CCC(O)(c2ccc(Cl)cc2)CC1` gave Dicer processing 0.04.
Screening Cc1ccc(C2=NN3C(C2)c2cc(Br)ccc2OC3c2ccncc2)s1 (configuration not stated) returned Dicer processing 4.32*.
COc1cccc(C2C(C#N)=C3N=C(N)c4ccccc4N3C3=C2C(=O)CC(C)(C)C3)c1OC (configuration not stated) was read as Dicer processing 0.02.
For O=C(CSc1nc(-c2ccco2)cc(C(F)(F)F)n1)N1CCN(c2cccc(Cl)c2)CC1 the results were Dicer processing 0.7.
Screening COc1ccc(-c2nnc(N3CCOCC3)c3ccccc23)cc1 returned Dicer processing 1.26.
Screening CC1CC(C)(C)N(C(=O)NC2CCCCC2)c2ccccc21 (configuration not stated) returned Dicer processing 2.53.
For CC(C)c1ccc(C2c3c(oc4ccc(F)cc4c3=O)C(=O)N2CCCN2CCOCC2)cc1 (configuration not stated) the results were Dicer processing 0.8.
CC1(C)CC(=O)C2=C(C1)Nc1ncnn1C2c1ccccc1 (configuration not stated) was read as Dicer processing 1.87.
CN(C)C(=S)NCCCN1CCOCC1 was read as Dicer processing 0.63.
Screening S=C(Nc1ccccc1Cl)N1CCOC1c1c[nH]c2ccccc12 (configuration not stated) returned Dicer processing 0.71.
`COc1ccc(-c2ccc(=O)[nH]n2)cc1` gave Dicer processing 1.19.
For CC(CO)NC(=O)OCC1c2ccccc2-c2ccccc21 (configuration not stated) the results were Dicer processing 4.9.
For Cc1cc(-c2noc(COc3cccc(Cl)c3)n2)c2ccccc2n1 the results were Dicer processing -0.29.
For CCOc1ccc(/C(O)=C2/C(=O)C(=O)N(CCCOC)C23C(=O)N(CC)c2ccccc23)cc1 (configuration not stated) the results were Dicer processing -7.44.
For N#Cc1c(C(F)(F)F)cc(-c2cccs2)nc1OCC(=O)c1ccccc1 the results were Dicer processing -0.46.
`COc1ccc(/C(O)=C2\C(=O)C(=O)N(CCCN(C)C)C2c2ccc(Cl)cc2)cc1` (configuration not stated) gave Dicer processing 0.62.
For CC(C)(C)C1CCc2c(sc(NC(=O)CCC(=O)O)c2C(=O)Nc2ccccc2Cl)C1 (configuration not stated) the results were Dicer processing -0.75.
`CN1C(=O)CC(c2ccsc2)Sc2ccccc21` (configuration not stated) gave Dicer processing 0.73.
`COc1ccc(-c2nc(-c3ccccc3)no2)cc1OC` gave Dicer processing -0.64.
